Test results as given in PubChem BioAssay.
“And” between values parts separate entries of the source, which are not always exact repeats. Identical values can stand only once. The source made the active and inactive calls.

Legend:
[1] = tested on: PRMT1 (protein arginine N-methyltransferase 1); experiment: PRMT1 binders on small-molecule microarrays, primary screen, biochemical, small-molecule microarray, 635 nm fluorescence (AID 1088); settings: small-molecule microarray binding, higher = more signal;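 further: binding of Prmt1 protein to compounds spotted on small-molecule microarray slides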
[2] = yeast growth modulation, basal conditions, primary screen, YJM789 clinical isolate, OD600, 24 h (AID 1089);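 further: growth of clinical yeast isolate S. cerevisiae YJM 789 seeded 1000 cells per well; test concentration not given here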; settings: S. cerevisiae YJM789 growth, higher = more signal, called active from +8 up or from −8 down
[3] = fission yeast growth modulation, primary screen, strain 972, OD600, 24 h, no modulator (AID 1090);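 further: basal condition with compound alone and no growth modifier present; test concentration not given here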; settings: S. pombe 972 growth, higher = more signal, called active from +8 up or from −8 down
[4] = S. cerevisiae growth modulation with rapamycin, primary screen, strain BY4716, OD600, 96 h (AID 1091); settings: higher = more signal, called active from +8 up or from −8 down; further: test concentration not given here
[5] = molecular target: Torsin-1A-interacting protein 2 (Homo sapiens) (UniProt Q8NFQ8); experiment: LULL1 binders on small-molecule microarray, primary screen, cell lysate, human LULL1 lysate, 635/667 nm fluorescence (AID 1092); settings: hLULL1 lysate binding, 635 nm fluorescence, higher = more signal;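 further: probe is lysate of COS7 cells overexpressing human LULL1; score merges per-feature 667 nm fluorescence with signal-to-noise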
Torsin-1A-interacting protein 2 (Homo sapiens), sequence (Q8NFQ8 whole entry, looked up): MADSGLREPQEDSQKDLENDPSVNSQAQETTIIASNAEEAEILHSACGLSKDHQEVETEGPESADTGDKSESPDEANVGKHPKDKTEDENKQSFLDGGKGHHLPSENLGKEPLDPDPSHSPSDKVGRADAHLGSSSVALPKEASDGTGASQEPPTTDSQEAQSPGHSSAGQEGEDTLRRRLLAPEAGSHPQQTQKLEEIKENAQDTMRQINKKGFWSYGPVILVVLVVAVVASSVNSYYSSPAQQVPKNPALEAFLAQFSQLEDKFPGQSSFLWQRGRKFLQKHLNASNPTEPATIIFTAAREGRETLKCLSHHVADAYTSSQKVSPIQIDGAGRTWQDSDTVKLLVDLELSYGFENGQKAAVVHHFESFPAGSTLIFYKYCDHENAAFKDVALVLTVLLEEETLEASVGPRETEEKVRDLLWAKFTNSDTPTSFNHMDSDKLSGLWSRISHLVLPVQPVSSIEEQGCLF

[6] = E. coli growth modulation, two-sided OD650, primary screen, E. coli filamentation project, strain DRC41, 24 h (AID 1093); settings: OD650, 24 h, higher = more signal, called active from +8 up or from −8 down;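 further: MC1000 strain lacking acrAB efflux and sulA so SOS filamentation is blocked; test concentration not given here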
[7] = small-molecule microarray binders of probe aLefty2, primary screen, biochemical, biotinylated probe, 635/667 nm fluorescence (AID 1094); settings: higher = more signal;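 further: score merges spot fluorescence near 667 nm with spot signal-to-noise ratio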
[8] = tested on: Noggin (protein binding on small-molecule microarray); experiment: Noggin binders on small-molecule microarray, primary screen, biochemical, 635/667 nm fluorescence (AID 1095); settings: 635 nm fluorescence, higher = more signal;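 further: score merges 667 nm feature fluorescence with signal to noise over triplicate slides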
[9] = molecular target: Neurogenic locus notch homolog protein 3 (Homo sapiens) (UniProt Q9UM47); experiment: NOTCH3 binders on small-molecule microarray, primary screen, biochemical, 635/667 nm fluorescence (AID 1096); settings: NOTCH3 binding, 635 nm fluorescence, higher = more signal
Neurogenic locus notch homolog protein 3 (Homo sapiens), sequence (Q9UM47 whole entry, looked up): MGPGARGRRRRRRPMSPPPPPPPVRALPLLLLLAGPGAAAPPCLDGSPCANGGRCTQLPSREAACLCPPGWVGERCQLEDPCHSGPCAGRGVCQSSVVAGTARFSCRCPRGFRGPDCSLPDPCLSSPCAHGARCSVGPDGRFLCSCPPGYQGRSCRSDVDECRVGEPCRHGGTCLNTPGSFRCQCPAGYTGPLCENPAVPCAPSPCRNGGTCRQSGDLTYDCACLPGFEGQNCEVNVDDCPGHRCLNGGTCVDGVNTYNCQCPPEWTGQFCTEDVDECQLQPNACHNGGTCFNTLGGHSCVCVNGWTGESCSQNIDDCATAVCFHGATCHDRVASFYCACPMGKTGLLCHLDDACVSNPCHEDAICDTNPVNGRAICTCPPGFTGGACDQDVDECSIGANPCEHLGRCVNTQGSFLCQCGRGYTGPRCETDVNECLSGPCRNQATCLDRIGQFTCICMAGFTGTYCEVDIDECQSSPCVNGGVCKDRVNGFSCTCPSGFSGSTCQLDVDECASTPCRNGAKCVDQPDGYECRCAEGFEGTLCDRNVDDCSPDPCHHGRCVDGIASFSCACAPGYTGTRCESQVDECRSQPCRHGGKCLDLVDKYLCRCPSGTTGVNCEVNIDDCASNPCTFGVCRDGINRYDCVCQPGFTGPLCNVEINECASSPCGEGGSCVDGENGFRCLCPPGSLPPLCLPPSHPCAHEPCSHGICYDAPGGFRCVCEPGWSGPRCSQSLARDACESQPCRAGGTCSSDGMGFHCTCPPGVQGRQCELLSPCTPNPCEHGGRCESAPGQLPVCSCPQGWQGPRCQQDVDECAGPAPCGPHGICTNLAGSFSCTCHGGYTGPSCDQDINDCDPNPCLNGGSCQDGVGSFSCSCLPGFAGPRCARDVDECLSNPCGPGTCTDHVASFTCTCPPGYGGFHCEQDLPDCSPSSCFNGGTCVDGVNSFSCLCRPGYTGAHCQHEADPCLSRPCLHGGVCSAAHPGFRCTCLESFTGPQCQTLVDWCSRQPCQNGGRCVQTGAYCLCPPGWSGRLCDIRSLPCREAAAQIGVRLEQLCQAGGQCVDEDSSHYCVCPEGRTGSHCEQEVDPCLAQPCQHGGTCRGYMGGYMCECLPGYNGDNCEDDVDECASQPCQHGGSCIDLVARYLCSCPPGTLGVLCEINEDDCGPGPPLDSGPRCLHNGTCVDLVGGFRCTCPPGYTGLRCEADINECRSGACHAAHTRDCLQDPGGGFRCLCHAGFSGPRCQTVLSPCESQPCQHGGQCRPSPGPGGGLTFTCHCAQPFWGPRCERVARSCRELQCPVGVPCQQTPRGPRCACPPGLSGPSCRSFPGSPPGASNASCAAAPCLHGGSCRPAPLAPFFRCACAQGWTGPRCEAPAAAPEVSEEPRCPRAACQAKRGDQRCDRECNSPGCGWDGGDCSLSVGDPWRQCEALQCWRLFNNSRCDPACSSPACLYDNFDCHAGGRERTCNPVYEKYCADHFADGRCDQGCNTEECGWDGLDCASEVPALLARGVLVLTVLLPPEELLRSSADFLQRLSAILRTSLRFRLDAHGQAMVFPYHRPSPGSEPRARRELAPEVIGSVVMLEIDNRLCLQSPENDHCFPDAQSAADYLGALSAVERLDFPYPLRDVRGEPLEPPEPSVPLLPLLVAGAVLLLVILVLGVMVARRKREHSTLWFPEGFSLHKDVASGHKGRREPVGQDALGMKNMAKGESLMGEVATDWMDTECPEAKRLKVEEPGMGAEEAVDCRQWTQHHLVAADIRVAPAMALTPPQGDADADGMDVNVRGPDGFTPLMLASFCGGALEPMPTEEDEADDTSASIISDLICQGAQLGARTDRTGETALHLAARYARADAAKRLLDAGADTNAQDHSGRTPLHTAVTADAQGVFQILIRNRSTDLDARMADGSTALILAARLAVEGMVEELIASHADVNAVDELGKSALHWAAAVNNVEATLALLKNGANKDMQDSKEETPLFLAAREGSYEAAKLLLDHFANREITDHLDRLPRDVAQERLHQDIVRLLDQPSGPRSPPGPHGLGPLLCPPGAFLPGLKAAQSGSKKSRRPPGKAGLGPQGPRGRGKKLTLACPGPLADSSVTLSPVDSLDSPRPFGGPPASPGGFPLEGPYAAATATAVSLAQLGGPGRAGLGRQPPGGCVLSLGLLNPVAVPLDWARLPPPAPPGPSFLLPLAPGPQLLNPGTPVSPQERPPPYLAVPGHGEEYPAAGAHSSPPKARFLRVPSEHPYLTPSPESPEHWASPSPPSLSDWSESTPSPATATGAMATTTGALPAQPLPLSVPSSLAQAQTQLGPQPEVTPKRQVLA

[10] = small-molecule microarray binders of probe aEGFR, primary screen, biochemical, biotinylated probe, 635/667 nm fluorescence (AID 1097); settings: higher = more signal;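 further: probe is a biotinylated anti-EGFR antibody binding compounds printed on slides; score combines fluorescence near 667 nm and signal to noise of each spot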
[11] = tested on: Plasmodium falciparum Sir2 (PF13_0152, Sir2A); experiment: pfSir2 binders on small-molecule microarrays, primary screen, biochemical, small-molecule microarray, 635 nm fluorescence (AID 1098); settings: small-molecule microarray binding, fluorescence 635 nm; higher = more signal;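 further: score merges spot fluorescence intensity with its signal-to-noise ratio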
[12] = small-molecule microarray binders of probe aDKK1, primary screen, biochemical, biotinylated probe, 635/667 nm fluorescence (AID 1099); settings: higher = more signal;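 further: score merges 667nm spot fluorescence with signal to noise across triplicate slides; reference of the scale not given here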
[13] = small-molecule microarray binders of probe aCHRDL2, primary screen, biochemical, biotinylated probe, 635/667 nm fluorescence (AID 1100); settings: higher = more signal
[14] = splicing luciferase reporter signal modulators, primary screen, spliceosome inhibition project, cell-based, HEK293, splice +/- reporter (AID 1101); settings: luminescence, 24 h, higher = more signal, called active from +8 up or from −8 down;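 further: HEK293 cells carrying a splicing-competent luciferase reporter gene; test concentration not given here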
[15] = molecular target: Fibroblast growth factor 10 (Homo sapiens) (UniProt O15520); experiment: FGF10 binders on small-molecule microarrays, primary screen, biochemical, small-molecule microarray, 635 nm fluorescence (AID 1102); settings: FGF10 binding, fluorescence 635 nm, higher = more signal
Fibroblast growth factor 10 (Homo sapiens), sequence (O15520 whole entry, looked up): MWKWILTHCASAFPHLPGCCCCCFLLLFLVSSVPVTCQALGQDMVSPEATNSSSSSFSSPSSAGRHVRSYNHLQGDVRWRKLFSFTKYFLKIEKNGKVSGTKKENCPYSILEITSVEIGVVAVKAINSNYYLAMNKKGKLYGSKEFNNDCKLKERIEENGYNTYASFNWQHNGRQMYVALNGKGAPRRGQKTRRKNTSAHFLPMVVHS

[16] = tested on: glycogen synthase kinase-3 (GSK3A per assay name; protocol says GSK3B); experiment: GSK3 binders on small-molecule microarrays, primary screen, biochemical, small-molecule microarray, 635 nm fluorescence, GSK3A (AID 1103); settings: small-molecule microarray binding, fluorescence 635 nm; higher = more signal; further: the record names both GSK3A and GSK3B
[17] = molecular target: Epidermal growth factor receptor (Homo sapiens) (UniProt P00533); experiment: EGFR binders on small-molecule microarrays, primary screen, biochemical, small-molecule microarray, 635 nm fluorescence (AID 1104); settings: EGFR binding, higher = more signal;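 further: score merges 667 nm emission intensity with spot signal to noise over triplicate slides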
Epidermal growth factor receptor (Homo sapiens), sequence (P00533 whole entry, looked up): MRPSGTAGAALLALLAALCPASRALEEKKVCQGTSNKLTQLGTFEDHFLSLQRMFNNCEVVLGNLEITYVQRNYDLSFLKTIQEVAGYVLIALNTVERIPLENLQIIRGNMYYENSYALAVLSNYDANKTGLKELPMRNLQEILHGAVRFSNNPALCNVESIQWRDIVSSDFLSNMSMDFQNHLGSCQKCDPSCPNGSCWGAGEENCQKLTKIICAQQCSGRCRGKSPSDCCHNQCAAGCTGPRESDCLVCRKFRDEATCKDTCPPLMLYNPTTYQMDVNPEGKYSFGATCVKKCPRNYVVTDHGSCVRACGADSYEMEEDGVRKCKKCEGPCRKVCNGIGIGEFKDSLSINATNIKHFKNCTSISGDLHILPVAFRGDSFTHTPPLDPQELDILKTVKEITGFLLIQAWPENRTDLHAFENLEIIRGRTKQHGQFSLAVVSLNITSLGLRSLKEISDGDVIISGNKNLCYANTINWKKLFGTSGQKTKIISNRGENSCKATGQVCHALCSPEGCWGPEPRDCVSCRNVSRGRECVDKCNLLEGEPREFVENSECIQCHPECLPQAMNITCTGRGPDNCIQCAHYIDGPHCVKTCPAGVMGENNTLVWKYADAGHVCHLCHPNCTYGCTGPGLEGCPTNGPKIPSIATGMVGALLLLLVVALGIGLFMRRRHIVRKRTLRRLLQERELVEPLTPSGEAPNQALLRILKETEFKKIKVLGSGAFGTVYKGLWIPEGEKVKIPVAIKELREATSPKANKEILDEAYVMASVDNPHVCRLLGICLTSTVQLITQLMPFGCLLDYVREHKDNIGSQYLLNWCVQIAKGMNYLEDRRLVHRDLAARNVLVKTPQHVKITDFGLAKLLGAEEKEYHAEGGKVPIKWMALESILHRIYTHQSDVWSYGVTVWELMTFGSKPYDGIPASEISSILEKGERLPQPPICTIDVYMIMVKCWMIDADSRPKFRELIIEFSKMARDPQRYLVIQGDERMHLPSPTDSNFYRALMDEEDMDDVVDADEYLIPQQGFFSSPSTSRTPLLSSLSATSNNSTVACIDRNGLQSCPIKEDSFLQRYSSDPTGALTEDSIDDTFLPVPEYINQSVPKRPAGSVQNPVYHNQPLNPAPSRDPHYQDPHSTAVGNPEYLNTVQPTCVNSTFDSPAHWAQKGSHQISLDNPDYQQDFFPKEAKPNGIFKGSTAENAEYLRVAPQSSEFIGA

[18] = molecular target: Follistatin-related protein 3 (Homo sapiens) (UniProt O95633); experiment: FSTL3 binders on small-molecule microarrays, primary screen, biochemical, small-molecule microarray, 635 nm fluorescence (AID 1105); settings: FSTL3 binding, higher = more signal;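 further: score merges emission near 667 nm and signal to noise per printed spot across three slides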
Follistatin-related protein 3 (Homo sapiens), sequence (O95633 whole entry, looked up): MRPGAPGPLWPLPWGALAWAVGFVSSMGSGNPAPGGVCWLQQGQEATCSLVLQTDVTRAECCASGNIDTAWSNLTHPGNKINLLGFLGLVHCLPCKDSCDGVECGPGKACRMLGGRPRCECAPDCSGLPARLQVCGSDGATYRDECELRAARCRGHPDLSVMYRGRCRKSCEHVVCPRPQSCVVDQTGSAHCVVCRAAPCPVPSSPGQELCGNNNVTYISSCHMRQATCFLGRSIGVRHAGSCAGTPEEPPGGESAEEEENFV

[19] = molecular target: Dickkopf-related protein 1 (Homo sapiens) (UniProt O94907); experiment: DKK1 binders on small-molecule microarrays, primary screen, biochemical, small-molecule microarray, 635 nm fluorescence scan (AID 1106); settings: DKK1 binding, higher = more signal;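 further: score merges emission near 667 nm with signal to noise over three replicate slides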
Dickkopf-related protein 1 (Homo sapiens), sequence (O94907 whole entry, looked up): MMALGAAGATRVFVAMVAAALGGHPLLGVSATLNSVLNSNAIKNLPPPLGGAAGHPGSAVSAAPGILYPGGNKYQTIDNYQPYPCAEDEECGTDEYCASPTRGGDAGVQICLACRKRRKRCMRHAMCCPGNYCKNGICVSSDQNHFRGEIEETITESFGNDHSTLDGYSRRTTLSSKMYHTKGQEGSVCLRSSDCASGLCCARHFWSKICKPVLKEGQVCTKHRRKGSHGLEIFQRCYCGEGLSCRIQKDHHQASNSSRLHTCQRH

[20] = tested on: Inhibin beta A chain (activin A); experiment: INHBA (activin A) binders on microarrays, primary screen, biochemical, small-molecule microarray, 635 nm fluorescence scan (AID 1107); settings: small-molecule microarray binding, higher = more signal;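 further: mouse activin A protein probed at 4.33 µg/mL on printed slides; score merges bound-protein fluorescence near 667 nm with spot signal-to-noise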

Row | Structure (SMILES) | composite z-score [1] | z-score [2] | z-score [3] | z-score [4] | composite z-score [5] | z-score [6] | composite z-score [7] | composite z-score [8] | composite z-score [9] | composite z-score [10] | composite z-score [11] | composite z-score [12] | composite z-score [13] | z-score [14] | composite z-score [15] | composite z-score [16] | composite z-score [17] | composite z-score [18] | composite z-score [19] | composite z-score [20]
1 | CC(C)OC(=O)C=C1C[C@@H](c2cccc(C(F)(F)F)c2)O[C@@H](c2cccc(C(F)(F)F)c2)O1 | 0.97 and 1.25 | 0.104 (inactive) and -0.425 (inactive) | 0.63 (inactive) and 0.404 (inactive) | 0.938 (inactive) and 1.23 (inactive) | 2.98 and 2.18 | -0.889 (inactive) and -1.05 (inactive) | -0.143 and -0.177 | -0.696 and -1.07 | -0.534 and -0.875 | -0.254 and -0.243 | 0.937 and 1.55 | 0.326 and -0.186 | 0.605 and -0.185 | 1.12 (inactive) and -1.24 (inactive) | -0.135 and -0.527 | 0.335 and 0.267 | -1.14 and -1.45 | -0.815 and -1.39 | -0.49 and -0.776 | -0.347 and -0.587
2 | C=CCN(C(=O)C(c1cccs1)N(C(=O)/C=C\C(=O)O)c1c(Cl)cccc1CO)C(C)(C)C (stereo not given) | -0.971 and -0.911 | -0.0947 (inactive) and -0.689 (inactive) | -0.588 (inactive) and -0.587 (inactive) | -0.351 (inactive) and -0.595 (inactive) | -0.586 and 0.277 | -0.717 (inactive) and -1.18 (inactive) | 0.0765 and 0.231 | -3.47 and -2.85 | -1.89 and -1.83 | -0.309 and -0.338 | 1.25 and -0.0135 | 0.352 and 0.285 | 1.38 and 1.31 | -0.321 (inactive) and -0.297 (inactive) | -2.54 and -1.41 | -2.14 and -1.33 | -2.12 and -2.63 | -2.45 and -2.23 | -3.69 and -3.04 | -3.4 and -1.92
